Measurements published in PubChem BioAssay (NCATS).
Where “and” joins values, the source holds several entries; their conditions need not be identical. Identical values can stand only once. Inconclusive results are not listed. Calls of active or inactive are those of the source. Unless noted, the call rests on the fitted dose curve; in most records, active means well fitted curve in the direction sought with a large enough effect; inconclusive means small, poorly fitted or top-dose-only effect, or another doubt; inactive means no such curve, though single readings can be large; an effect the other way counts as inactive or inconclusive.

How the values were obtained:
[1] = biological target: Estrogen receptor (Homo sapiens) (UniProt P03372); test: qHTS assay for small molecule antagonists of estrogen receptor alpha signaling (AID 588513; active means well fitted curve in the direction sought with a large enough effect in the signal ratio, with a control signal flat, not every such curve was filed as active; the % refers to the signal ratio; further: on the % scale 0 is the no-effect control and ±100 the full control effect); settings: ER-alpha-UAS-bla HEK293, beta-lactamase ratio, antagonist mode; series mostly up to 76.9 µM
Estrogen receptor (Homo sapiens), sequence (P03372 whole entry, looked up): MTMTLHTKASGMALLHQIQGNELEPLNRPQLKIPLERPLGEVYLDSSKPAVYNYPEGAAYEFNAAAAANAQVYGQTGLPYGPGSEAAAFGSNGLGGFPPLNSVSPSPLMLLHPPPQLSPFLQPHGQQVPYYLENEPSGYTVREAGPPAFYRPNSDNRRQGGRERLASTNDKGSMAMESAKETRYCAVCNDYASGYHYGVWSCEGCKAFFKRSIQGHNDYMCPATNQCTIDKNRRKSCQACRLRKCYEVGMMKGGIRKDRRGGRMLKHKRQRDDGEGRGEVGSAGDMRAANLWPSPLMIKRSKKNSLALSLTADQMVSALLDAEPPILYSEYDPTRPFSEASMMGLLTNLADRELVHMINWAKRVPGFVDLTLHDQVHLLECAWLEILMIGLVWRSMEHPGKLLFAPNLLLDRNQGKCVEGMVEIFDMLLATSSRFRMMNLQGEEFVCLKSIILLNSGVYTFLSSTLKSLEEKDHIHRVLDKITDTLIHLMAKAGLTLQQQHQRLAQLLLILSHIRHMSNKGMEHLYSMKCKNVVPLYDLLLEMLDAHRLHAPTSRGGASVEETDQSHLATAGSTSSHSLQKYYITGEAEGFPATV
Outline: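 Fluorescence from CCF4 substrate after 2 h at room temperature gave reporter activity; cells had been exposed to compound and 0.5nM 17-beta-estradiol for 18 h at 37 C. Hill-equation fitting yielded IC50 and maximal response.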

[2] = biological target: Estrogen receptor (Homo sapiens) (UniProt P03372); test: qHTS assay for small molecule agonists of estrogen receptor alpha signaling (AID 588514; calls by dose curve;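 further: 0% = vehicle only and 100% = reference agonist; nearly all actives have a fitted effect of over 70% in size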); settings: ER-alpha-UAS-bla HEK293, beta-lactamase ratio, 18 h; series mostly up to 76.8 µM
Outline: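 Cells were plated at 5000/well, incubated 4 hrs at 37 C, dosed with compound titration series, incubated 18 hrs at 37 C, loaded with CCF4 dye for 2 hrs at RT, then fluorescence was read.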

[3] = biological target: Glucocorticoid receptor (Homo sapiens) (UniProt P04150); test: qHTS assay for small molecule agonists of glucocorticoid receptor signaling (AID 588532; active means well fitted curve in the direction sought with a large enough effect in the signal ratio, with a control signal flat; the % refers to the signal ratio;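 further: 100% = dexamethasone at 0.1 µM and 0% = DMSO only wells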); settings: HeLa MMTV-bla, beta-lactamase ratio, agonist, 18 h; stronger effect = higher value; percent of dexamethasone control, DMSO zero
Glucocorticoid receptor (Homo sapiens), sequence (P04150 whole entry, looked up): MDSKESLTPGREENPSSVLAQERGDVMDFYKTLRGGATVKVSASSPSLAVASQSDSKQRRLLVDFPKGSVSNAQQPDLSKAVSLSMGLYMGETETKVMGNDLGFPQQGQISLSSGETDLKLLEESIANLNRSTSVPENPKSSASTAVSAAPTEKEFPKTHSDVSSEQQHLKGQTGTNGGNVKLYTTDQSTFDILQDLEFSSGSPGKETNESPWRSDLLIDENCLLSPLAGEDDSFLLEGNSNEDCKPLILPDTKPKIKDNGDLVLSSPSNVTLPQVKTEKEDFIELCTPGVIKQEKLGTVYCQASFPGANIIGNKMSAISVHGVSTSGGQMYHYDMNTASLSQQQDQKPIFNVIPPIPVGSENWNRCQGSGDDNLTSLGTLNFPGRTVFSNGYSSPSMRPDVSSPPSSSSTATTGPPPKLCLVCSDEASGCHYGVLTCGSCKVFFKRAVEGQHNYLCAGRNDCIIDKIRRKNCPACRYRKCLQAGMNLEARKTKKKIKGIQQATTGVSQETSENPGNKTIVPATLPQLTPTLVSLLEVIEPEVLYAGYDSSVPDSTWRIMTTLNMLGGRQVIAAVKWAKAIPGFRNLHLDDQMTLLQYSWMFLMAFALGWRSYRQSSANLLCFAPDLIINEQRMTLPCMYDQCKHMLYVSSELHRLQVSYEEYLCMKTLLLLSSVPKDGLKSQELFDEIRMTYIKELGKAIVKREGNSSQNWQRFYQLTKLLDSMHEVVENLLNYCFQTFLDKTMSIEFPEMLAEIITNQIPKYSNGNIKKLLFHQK
Outline: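 HeLa GRE-bla reporter cells; 18 h compound exposure at 37 C; 2 h CCF4 loading at room temperature; fluorescence at 460 and 530 nm; EC50 by Hill equation.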

[4] = biological target: Peroxisome proliferator-activated receptor gamma (Homo sapiens) (UniProt P37231); test: qHTS assay for small molecule agonists of peroxisome proliferator-activated receptor gamma signaling (AID 588536; active means well fitted curve in the direction sought with a large enough effect in the signal ratio, with a control signal flat, not every such curve was filed as active; the % refers to the signal ratio;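 further: 0% = DMSO basal wells and 100% = rosiglitazone at 2 µM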); settings: HEK293 PPARg-UAS-bla, beta-lactamase ratio, 16 h, percent of rosiglitazone response, DMSO as zero; series mostly up to 76.7 µM
Peroxisome proliferator-activated receptor gamma (Homo sapiens), sequence (P37231 whole entry, looked up): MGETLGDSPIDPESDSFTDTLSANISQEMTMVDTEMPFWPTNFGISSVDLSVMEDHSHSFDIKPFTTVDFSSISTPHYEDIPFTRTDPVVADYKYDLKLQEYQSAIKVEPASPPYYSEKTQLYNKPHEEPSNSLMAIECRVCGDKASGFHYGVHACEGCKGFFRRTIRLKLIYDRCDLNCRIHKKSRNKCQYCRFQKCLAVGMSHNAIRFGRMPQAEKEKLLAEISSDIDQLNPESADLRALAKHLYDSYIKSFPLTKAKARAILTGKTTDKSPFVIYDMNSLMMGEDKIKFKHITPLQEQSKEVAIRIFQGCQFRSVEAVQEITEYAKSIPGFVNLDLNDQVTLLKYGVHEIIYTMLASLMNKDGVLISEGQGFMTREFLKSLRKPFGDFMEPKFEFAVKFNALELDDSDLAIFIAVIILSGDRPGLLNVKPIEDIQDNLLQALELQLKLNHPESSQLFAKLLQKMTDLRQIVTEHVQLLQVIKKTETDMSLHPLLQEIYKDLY
Outline: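 Test agents, titrated, stimulated HEK293 UAS-bla cells overnight (16 h, 37 C). Substrate CCF4 was then added for two hours at room temperature before fluorescence reading.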

[5] = qHTS assay for small molecule agonists of retinoid X receptor alpha signaling (AID 588544; calls by dose curve;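 on activation: 0% = DMSO basal wells and 100% = reference agonist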); settings: HEK293T RXRa-UAS-bla, beta-lactamase reporter, 18 h; 530 nm emission
[6] = biological target: Retinoic acid receptor RXR-alpha (Homo sapiens) (UniProt P19793); test: as above; settings: HEK293T RXRa-UAS-bla, beta-lactamase reporter, 18 h; series mostly up to 76.7 µM
Retinoic acid receptor RXR-alpha (Homo sapiens), sequence (P19793 whole entry, looked up): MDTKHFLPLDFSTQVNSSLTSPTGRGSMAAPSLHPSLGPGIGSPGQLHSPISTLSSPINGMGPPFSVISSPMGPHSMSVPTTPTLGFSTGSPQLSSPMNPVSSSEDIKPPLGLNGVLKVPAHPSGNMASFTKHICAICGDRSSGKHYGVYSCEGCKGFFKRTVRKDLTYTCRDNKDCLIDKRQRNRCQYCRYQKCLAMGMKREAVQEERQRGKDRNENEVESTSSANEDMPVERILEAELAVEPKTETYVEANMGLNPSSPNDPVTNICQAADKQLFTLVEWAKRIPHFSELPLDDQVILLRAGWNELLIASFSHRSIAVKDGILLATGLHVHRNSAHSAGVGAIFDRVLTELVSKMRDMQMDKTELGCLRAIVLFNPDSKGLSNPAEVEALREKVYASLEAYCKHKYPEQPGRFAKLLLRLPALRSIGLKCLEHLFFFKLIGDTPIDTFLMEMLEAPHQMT

[7] = biological target: Thyroid hormone receptor beta (Homo sapiens) (UniProt P10828); test: qHTS assay for small molecule agonists of thyroid hormone receptor beta signaling (AID 588545; calls by dose curve); settings: TR-UAS-bla GripTite HEK 293, beta-lactamase ratio, agonist mode, 18 h; series mostly up to 76.7 µM
Thyroid hormone receptor beta (Homo sapiens), sequence (P10828 whole entry, looked up): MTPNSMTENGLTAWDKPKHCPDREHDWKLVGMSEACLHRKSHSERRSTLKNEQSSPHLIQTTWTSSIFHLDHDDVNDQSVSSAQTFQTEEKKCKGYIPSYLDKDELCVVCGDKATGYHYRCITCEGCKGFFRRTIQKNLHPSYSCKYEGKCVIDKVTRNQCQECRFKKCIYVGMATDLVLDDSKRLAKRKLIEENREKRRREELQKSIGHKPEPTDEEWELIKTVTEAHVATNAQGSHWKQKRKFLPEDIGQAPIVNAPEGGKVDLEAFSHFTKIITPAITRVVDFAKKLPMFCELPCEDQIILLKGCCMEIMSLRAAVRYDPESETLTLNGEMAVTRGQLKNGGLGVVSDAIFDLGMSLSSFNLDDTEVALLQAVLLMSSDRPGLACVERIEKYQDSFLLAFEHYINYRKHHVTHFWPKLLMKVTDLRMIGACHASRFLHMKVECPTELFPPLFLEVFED
Outline: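 Agonist activity was read as beta-lactamase CCF4 fluorescence (405 ex, 460/530 em), scaled between DMSO (0%) and 10 nM T3 (100%), then Hill-fitted for EC50 and efficacy. HEK 293 TR-UAS-bla cells in 2% charcoal/dextran FBS medium were exposed 18 h at 37 C.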

[8] = qHTS assay for small molecule antagonists of retinoid X receptor alpha signaling (AID 588546; active means well fitted inhibition curve with a large enough effect in the signal ratio, with a control signal flat, not every such curve was filed as active; the % refers to the signal ratio;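 further: cells stimulated with 9-cis-retinoic acid as agonist; on the % scale 0 is the no-effect control and ±100 the full control effect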); settings: HEK293T RXRa-UAS-bla, beta-lactamase ratio, antagonist mode; measured here: W530 green channel, cytotoxicity proxy
Outline: (§1)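 Beta-lactamase reporter inhibition, read as CCF4 fluorescence ratio (ex 405, em 460/530 nm) after 2 h at RT. HEK293T UAS-bla cells, 2500/well, were stimulated with 9-cis-RA at 500 or 100 nM final alongside test compound for 18 h at 37 C.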

[9] = biological target: Retinoic acid receptor RXR-alpha (Homo sapiens) (UniProt P19793); test: as above; settings: HEK293T RXRa-UAS-bla, beta-lactamase ratio, antagonist mode
Outline: as §1

[10] = biological target: Thyroid hormone receptor beta (Homo sapiens) (UniProt P10828); test: qHTS assay for small molecule antagonists of thyroid hormone receptor beta signaling (AID 588547; active means well fitted inhibition curve with a large enough effect in the signal ratio, with a control signal flat, not every such curve was filed as active; the % refers to the signal ratio;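 further: cells stimulated with 0.4 nM T3 agonist during compound exposure; on the % scale 0 is the no-effect control and ±100 the full control effect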); settings: TR-UAS-bla HEK293, beta-lactamase ratio, antagonist mode, 18 h
Outline: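 TR-UAS-bla GripTite HEK293 cells in 2% charcoal/dextran FBS medium; compounds 0.59 nM to 92 uM with T3 at 0.4nM final, 18 h at 37 C. Beta-lactamase read by CCF4 fluorescence (460/530 nm); Hill fits gave IC50 and efficacy.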

[11] = qHTS assay for environmental chemicals that activate the Aryl hydrocarbon Receptor (AhR) signaling pathway (AID 651777); settings: 1A2-DRE human hepatoma cells, luciferase, 24 h; activation: stronger effect = higher value; further: % of control where 0% means no effect; nearly all actives have a fitted effect of over 15% in size
Outline: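 Luminescence read-out: One-Glo added for 30 min at RT after 24 hr compound treatment (37 C, 5% CO2) of human hepatoma cells expressing a DRE/CYP1A2 promoter–luciferase reporter; increased signal indicates AhR activation.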

[12] = biological target: Peroxisome proliferator-activated receptor alpha (Homo sapiens) (UniProt Q07869); test: qHTS assay for small molecule agonists of the peroxisome proliferator-activated receptor alpha (PPARalpha) signaling pathway (AID 651778); settings: PathHunter PPARalpha complementation, chemiluminescence, 6 h; max response: stronger effect = higher value; further: % of control where 0% means no effect
Peroxisome proliferator-activated receptor alpha (Homo sapiens), sequence (Q07869 whole entry, looked up, the tested form may be a part): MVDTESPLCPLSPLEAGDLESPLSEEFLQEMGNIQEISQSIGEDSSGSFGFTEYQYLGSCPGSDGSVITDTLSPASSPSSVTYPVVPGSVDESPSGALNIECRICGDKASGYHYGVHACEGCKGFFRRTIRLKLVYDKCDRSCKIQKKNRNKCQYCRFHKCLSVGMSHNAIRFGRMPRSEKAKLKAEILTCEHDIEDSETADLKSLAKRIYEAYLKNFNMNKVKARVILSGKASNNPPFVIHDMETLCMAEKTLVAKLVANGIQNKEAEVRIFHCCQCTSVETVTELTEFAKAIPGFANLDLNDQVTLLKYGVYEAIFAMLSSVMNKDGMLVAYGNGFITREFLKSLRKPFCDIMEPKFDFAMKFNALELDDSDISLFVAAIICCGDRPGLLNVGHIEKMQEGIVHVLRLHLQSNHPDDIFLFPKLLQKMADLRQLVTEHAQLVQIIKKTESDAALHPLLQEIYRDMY
Outline: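 Enzyme-fragment complementation assay in which ligand-bound PPARalpha translocates and forms an active enzyme that generates chemiluminescence. Cells were plated overnight, exposed to compound for 6 hr at 37 C, and then given detection reagent for 60 min at room temperature.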

[13] = qHTS assay for small molecule agonists of the antioxidant response element (ARE) signaling pathway measured by Nrf2-dependant transcriptional activity - cell viability counter screen (AID 720653; active means well fitted curve in the direction sought with a large enough effect in the repeat runs; an effect the other way counts as inactive or inconclusive; further: on the % scale 0 is the no-effect control and ±100 the full control effect); settings: ARE-bla HepG2 viability, CellTiter-Glo ATP luminescence, 16 h; max response: stronger effect = lower value
Outline: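 ARE-bla HepG2 cells treated with compounds for 16 h at 37C; this counter screen measures viability as intracellular ATP by CellTiter-Glo luminescence after 30 min at room temperature.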

[14] = qHTS assay for cell viability of HEK293 cells (AID 743288); settings: ATP luminescence (CellTiter-Glo), 18 h; max response: stronger effect = lower value; further: on the % scale 0 is the no-effect control and ±100 the full control effect; nearly all actives have a fitted effect of over 50% in size
Outline: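 HEK293 parental, 2,000 cells/well; ≥5 h pre-incubation 37 C; pintool compound addition; 18 h, 37 C; CellTiter-Glo 30 min RT; luminescence read.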

[15] = qHTS assay for cell viability of the p53RE-bla HCT-116 cell line (AID 743292); settings: p53RE-bla HCT-116 viability, ATP luminescence, 16 h; series mostly up to 95 µM; further: on the % scale 0 is the no-effect control and ±100 the full control effect; nearly all actives have a fitted effect of over 55% in size
Outline: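 Luminescent ATP quantitation (CellTiter-Glo) served as the viability read-out; reagent was added after 16 h compound exposure at 37 C and read after 30 min at room temperature. Cells: p53RE-bla HCT-116, 4,000 per well.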

[16] = biological target: Nuclear receptor subfamily 1 group I member 2 (Rattus norvegicus) (UniProt Q9R1A7); test: qHTS assay for small molecule activators of the rat pregnane X receptor (rPXR) signaling pathway (AID 651751; call rule not given here; further: 0% is about no effect); settings: rPXR reporter cells, luciferase (One-Glo), 24 h
Nuclear receptor subfamily 1 group I member 2 (Rattus norvegicus), sequence (Q9R1A7 whole entry, looked up): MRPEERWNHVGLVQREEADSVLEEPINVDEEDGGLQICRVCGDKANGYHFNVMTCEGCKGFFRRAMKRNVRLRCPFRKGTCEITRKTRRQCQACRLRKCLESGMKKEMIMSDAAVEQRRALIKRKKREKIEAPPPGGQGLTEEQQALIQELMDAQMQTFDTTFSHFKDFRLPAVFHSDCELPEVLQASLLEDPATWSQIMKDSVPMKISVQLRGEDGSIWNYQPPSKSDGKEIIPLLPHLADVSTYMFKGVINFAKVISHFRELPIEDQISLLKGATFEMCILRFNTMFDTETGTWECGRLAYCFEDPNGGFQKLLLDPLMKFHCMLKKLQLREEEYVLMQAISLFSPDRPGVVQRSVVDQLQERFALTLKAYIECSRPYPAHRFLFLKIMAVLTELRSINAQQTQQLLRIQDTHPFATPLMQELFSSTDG

[17] = qHTS assay for small molecule activators of the human pregnane X receptor (PXR) signaling pathway (AID 720659; call rule not given here; further: 0% is about no effect); settings: DPX-2 HepG2 CYP3A4-luciferase, 24 h; series mostly up to 92.3 µM
[18] = qHTS assay for small molecule antagonists of peroxisome proliferator-activated receptor delta signaling (AID 588535); settings: HEK293T PPARd-UAS-bla, beta-lactamase FRET ratio, 18 h; 460 nm channel;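 further: cells co-treated with a PPAR-delta agonist as stimulator during compound exposure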
Outline: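 Antagonist-mode beta-lactamase reporter (GeneBLAzer PPAR-delta-UAS-bla) in HEK293T cells, 2% charcoal/dextran FBS, 4000 cells/well. Compound titrations, 18 h at 37 C; CCF4 ratio read, IC50 and efficacy from Hill fits.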

[19] = biological target: Vitamin D3 receptor (Homo sapiens) (UniProt P11473); test: qHTS assay for small molecule antagonists of vitamin D receptor signaling (AID 588541; calls by dose curve); settings: HEK293T VDR-UAS-bla, beta-lactamase ratio, antagonist mode; series mostly up to 76.7 µM
Vitamin D3 receptor (Homo sapiens), sequence (P11473 whole entry, looked up): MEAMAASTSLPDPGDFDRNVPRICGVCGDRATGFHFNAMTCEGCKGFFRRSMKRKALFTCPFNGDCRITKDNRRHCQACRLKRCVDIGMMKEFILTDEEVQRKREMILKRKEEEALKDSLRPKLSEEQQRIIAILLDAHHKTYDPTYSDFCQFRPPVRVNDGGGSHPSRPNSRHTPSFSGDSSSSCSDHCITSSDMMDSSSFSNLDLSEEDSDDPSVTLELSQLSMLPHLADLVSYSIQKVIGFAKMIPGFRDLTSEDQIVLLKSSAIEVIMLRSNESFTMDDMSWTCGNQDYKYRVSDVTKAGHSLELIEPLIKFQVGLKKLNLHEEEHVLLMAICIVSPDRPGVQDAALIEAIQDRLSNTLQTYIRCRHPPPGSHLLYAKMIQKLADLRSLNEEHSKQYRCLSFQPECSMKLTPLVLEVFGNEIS
Outline: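 VDR-UAS-bla HEK293T cells in 2% charcoal-stripped FBS were stimulated with 1-alpha,25-dihydroxyvitamin D3 (3 nM final) plus compound for 16 h at 37 C. The beta-lactamase CCF4 readout was normalized to 50 nM agonist and DMSO, and Hill fits gave IC50.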

[20] = qHTS assay for small molecule activators of the nuclear factor-kappa B (NF-kB) signaling pathway (AID 651749; active means well fitted activation curve with a large enough effect in the signal ratio; the % refers to the signal ratio; further: % of control where 0% means no effect); settings: NF-kB-bla ME-180 cells, beta-lactamase FRET ratio, 16 h; activation: stronger effect = higher value
Outline: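 NF-kB-bla ME-180 cells carrying a beta-lactamase reporter under an NF-kB response element, 2,000 cells/well, exposed to compound for 16 hr at 37C; FRET-based beta-lactamase fluorescence read-out of pathway activation.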

CCCC/C=C/CCCCO
-7.43%: max response [8]
-14.6%: max response [5]
inactive: Potency [1] | Potency [2] | activation [3] -4.1% | outcome [4] | Potency [6] | Potency [7] | max response [9] -16.5% | activity change % (negative = inhibition) [10] 0.772% | activation [11] -0.731% | max response [12] -1.7% | max response [13] 0.665% | max response [14] -11.8% | Potency [15] | max response [16] -2.13% | outcome [17]

C=CC(=O)NC(C)(C)CS(=O)(=O)O
6.06% and 6.67%: max response [8]
inactive: Potency [1] | Potency [2] | outcome [4] | Potency [19] | Potency [6] | max response [9] -8.43% and -30.3% | activity change % (negative = inhibition) [10] 13.1% and 23.4% | activation [20] -1.64% and -0.911% | activation [11] 1.15% and -0.952% | max response [12] 2.58% and -1.53% | max response [13] -6.76% and -9.12% | max response [14] -20.6% and -8.34% | Potency [15] | max response [16] -5.7% and -3.87% | outcome [17]
-14.1% and -12.4%: max response [5]
15.1% and -58.6%: max response [18]

CCCCCCCCCCCCCO
18.2%: max response [18]
-5.73%: max response [8]
inactive: Potency [1] | Potency [2] | activation [3] 0.908% | outcome [4] | Potency [19] | Potency [6] | Potency [7] | max response [9] 3.57% | activation [11] 0.322% | max response [12] 1.19% | max response [14] -5.94% | Potency [15] | max response [16] 1.91% | outcome [17]
-5.38%: max response [5]

O=[N+]([O-])c1ccc2c(c1)Cc1ccccc1-2
-2.02%: max response [8]
-11.5%: max response [5]
11.1%: max response [18]
inactive: Potency [1] | Potency [2] | activation [3] -0.149% | Potency [6] | Potency [7] | max response [9] -11.9% | activity change % (negative = inhibition) [10] -0.921% | activation [20] -1.58% | activation [11] 0.842% | max response [12] -0.719% | max response [13] -13.8% | max response [14] -16.4% | Potency [15] | max response [16] 5.85% | outcome [17]
